# Laboratory results from PubChem BioAssay AID2320 (National Center for Advancing Translational Sciences (NCATS), 2010).
# Records with an inconclusive call do not appear. Calls of active or inactive are those of the source. The call rests on the fitted dose curve.
# Test: A qHTS for Small Molecule Inhibitors of Shiga Toxin (Confirmatory); further: nearly all actives have a fitted effect of over 75% in size; on activity, positive = inhibition of toxin: 0% is about no effect
# Details: Cell-based Shiga toxin protection reporter assay; series mostly up to 38.3 µM; activity, positive = inhibition of toxin: at the top concentration
# Potency means the concentration at half of the fitted maximal effect.
SMILES,"activity, positive = inhibition of toxin",Potency
O=C(/C=C/c1cn(CC(O)CN2CCCCC2)c2ccccc12)c1cccs1 (stereo not drawn),-20.1% (inactive),
COc1ccccc1-n1cnnc1SCC(=O)Nc1ccccc1,,22.5 µM (active)
COc1ccccc1NC(=O)CSc1nnc(CC(=O)Nc2ccccc2F)n1C,-1.04% (inactive),
CSc1nc(SCCO)c2sc3nc(-c4ccco4)c4c(c3c2n1)CC(C)(C)OC4,24.5% (inactive),
Cc1cc(Cl)ccc1NC(=O)CN1CCC(C(O)(c2ccccc2)c2ccccc2)CC1,-5.9% (inactive),
Cc1ccc(-c2csc(NC(=O)c3ccc(C)o3)n2)cc1,,0.0318 µM (active)
O=C(NCC(=O)N1CCCC(C(F)(F)F)C1)c1ccc(Oc2ccccc2)cc1 (stereo not drawn),11.5% (inactive),
O=C(NCCCO)/C(=C\c1ccco1)NC(=O)c1ccco1,21.2% (inactive),
C/C1=C\[C@@H](O)C(C(C)C)C(OC(=O)c2ccc(O)cc2)C/C(C)=C/CC1 (stereo partly drawn),,17.9 µM (active)
CCCn1c(C)cc(/C=C(\C#N)C(=O)OCC(=O)Nc2ccc(OC)c(Cl)c2)c1C,,8.95 µM (active)
COc1ccc(NC(=O)CSc2nccn2-c2cccc(OC)c2)cc1,-33.2% (inactive),
CCOc1cc(S(=O)(=O)N2CCN(Cc3ccccc3)CC2)ccc1Br,-26.4% (inactive),
CON(C)S(=O)(=O)c1cccc(C(=O)NC2CCSc3ccccc32)c1 (stereo not drawn),-17.3% (inactive),
COc1ccc(-c2cnc[nH]2)cc1,15.5% (inactive),
Cc1cc(C)c2c(n1)SCC(=O)N2CC(=O)Nc1ccc(C)c(C)c1,,0.449 µM (active)
O=C(Cn1cnc2cc([N+](=O)[O-])ccc2c1=O)NCc1ccc(Cl)cc1,-17.9% (inactive),
O=C(Cc1cccs1)Nc1ccc(-c2nnc(-c3ccco3)o2)cc1,,4 µM (active)
CN1CCN(C(=O)CN(C)S(=O)(=O)c2ccc(F)cc2)CC1,45.5% (inactive),
Cc1cc(OCC(=O)NCc2ccccn2)cc(C)c1Br,-1.75% (inactive),

SMILES,"activity, positive = inhibition of toxin",Potency
CCc1ccccc1NC(=O)Cn1nnc(-c2cccs2)n1,15.7% (inactive),
CC(C)(C)C(=O)Cn1ncc(N2CCOCC2)c(Br)c1=O,,22.5 µM (active)
COc1ccc(OCc2cccc(C(=O)O)c2)cc1,,0.0356 µM (active)
CC(=O)Nc1cccc(NC(=O)CSc2nc3ccccc3o2)c1,-0.494% (inactive),
O=C(CN1CCN(c2ncc(C(F)(F)F)cc2Cl)CC1)NC(=O)NCc1ccccc1,-15.7% (inactive),
CSc1nc2ccc(N3C(=O)C4CCCCC4C3=O)cc2s1 (stereo not drawn),29.6% (inactive),
COC(=O)c1ccc(C)c(NC(=O)CCSc2ccc(Cl)cc2)c1,-30.1% (inactive),
Cc1ccccc1C(=O)NN1CCOCC1,15.9% (inactive),
Cc1cc(C(=O)COC(=O)C2CC2)c(C)n1-c1ccc(F)cc1,,4 µM (active)
Cc1cc(C)nc(SCC(=O)Nc2cc(C)on2)n1,-32.1% (inactive),
N#Cc1cc2c(nc1SCC(=O)Nc1cc(Cl)ccc1Cl)C1CCN2CC1,,12.6 µM (active)
CC(=O)c1ccccc1Oc1ncnc(N)c1[N+](=O)[O-],-5.59% (inactive),
COc1ccc(NC(=O)c2cccnc2Nc2ccc(OC)cc2)cc1,49.4% (inactive),
CS(=O)(=O)N(CC(=O)Nc1ccccc1Sc1ccccc1)C1CCCCC1,-12.4% (inactive),
COc1ccc2[nH]c(-c3ccccc3)cc(=O)c2c1,,0.0711 µM (active)
COc1ccccc1C(=O)NNC(=O)c1ccc2ccccc2c1,,0.0006 µM (active)
Cc1cccc(C(=O)Nc2scc(CC(C)C)c2C(=O)O)c1,-17.8% (inactive),
COc1cc(O)c2c(c1)oc(=O)c1c3cc(O)c(O)cc3oc21,,7.98 µM (active)
NC(=O)C1CCN(C(=O)C2c3ccccc3C(=O)N3CCc4ccccc4C23)CC1 (stereo not drawn),-53.8% (inactive),
